Laboratory results: ChEMBL document CHEMBL1157539, “Thousands of chemical starting points for antimalarial lead identification” (Nature, 2010)

These compounds were tested on Plasmodium falciparum (assay: GSK_TCMDC: Inhibition of Plasmodium falciparum 3D7 in whole red blood cells, using parasite LDH activity as an index of growth. Test compounds present at 2uM).
Assay type: functional

SMILES | Inhibition
O=C(Nc1cccc(-c2cccc(-c3nc4ccccc4[nH]3)c2)c1)c1cccnc1 | 95%
CCNc1cc(C(=O)N[C@@H](Cc2ccccc2)[C@H](O)CNC2(CC(C)C)CC2)cc(N2CCCCS2(=O)=O)c1.Cl | 87%
Cc1ccc2nc(C)cc(N/N=C/c3ccc([N+](=O)[O-])cc3)c2c1 | 100%
O=C(O)C1CC(=O)N(c2ccc(Cl)cc2)C1 (stereo not drawn) | 97%
CCN(CCCN1CCCCC1)c1cc(C)nc(Nc2cc(Cl)ccc2C)n1.O=C(O)C(F)(F)F | 99%
COc1ccc2ncc(F)c(CCN3CCC(NCc4cc(F)c5c(c4)OCCO5)CC3)c2n1.Cl | 100%
O=C(Cc1c[nH]cn1)Nc1ccc(-c2cccc(-c3nc4cc(F)ccc4[nH]3)c2)cc1 | 100%
CCC[C@@H]([C@@H](CC1CCCCC1)C(=O)N[C@@H](CCOC(=O)NCC)C(=O)Nc1nccs1)N(O)C=O | 100%
CC(=O)Nc1ccc(Nc2ncc([N+](=O)[O-])c(Nc3ccccc3C(N)=O)n2)cc1.Cl | 98%
COc1ccc(-c2ccc(CN(C)C3CCC(NC(=O)c4cc5ccccc5[nH]4)CC3)cc2)cn1 (stereo not drawn) | 88%
COc1ccc(-c2cc(-c3nc4cc(C(=O)N5CCOCC5)ccc4[nH]3)c(=O)n(C)c2)cc1OC.O=C(O)C(F)(F)F | 93%
COc1ccc(N2CCN(CCCCNC(=O)c3ccc(NC(=O)c4cc(C(F)(F)F)cc(C(F)(F)F)c4)cc3)CC2)c(OC)c1 | 100%
Cc1ccc(NC(=O)c2ccc(NCCCN(C)Cc3ccccc3)c([N+](=O)[O-])c2)cc1F | 100%
